Compound activity from PubChem.
The sample as a whole holds a higher share of hits than the screen did.
AmpC inh detg – qHTS Inhibitors of AmpC Beta-Lactamase (assay with detergent); P00811; AmpC hydrolysis of nitrocefin, absorbance 480 nm, 0.01% Triton; hit rate 0.041% among 370,000; Potency, µM (doses to about 114 µM), usual class: inhibitors; AID 485294, 2010; also: nearly all actives have a fitted effect of over 25% in size
Target sequence (P00811 whole entry, looked up): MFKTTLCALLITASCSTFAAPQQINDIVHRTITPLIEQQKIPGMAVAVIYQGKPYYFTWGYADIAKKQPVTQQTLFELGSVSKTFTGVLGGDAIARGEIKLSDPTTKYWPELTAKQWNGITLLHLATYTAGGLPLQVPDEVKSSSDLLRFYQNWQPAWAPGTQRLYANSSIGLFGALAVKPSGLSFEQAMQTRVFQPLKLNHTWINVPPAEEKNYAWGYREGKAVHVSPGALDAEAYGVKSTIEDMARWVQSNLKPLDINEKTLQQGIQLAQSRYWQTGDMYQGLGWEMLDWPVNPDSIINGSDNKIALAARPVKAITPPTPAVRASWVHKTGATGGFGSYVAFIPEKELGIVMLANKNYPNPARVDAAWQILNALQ
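20 mM phosphate pH 7.0 + 0.01% (detergent screen) or 0.0001% Triton X-100; 5.3 nM AmpC reagent; cpd preinc 15 min RT; nitrocefin (800 uM stock) to start; A480 q20 s × 4 min; Activity was normalised to no-enzyme and no-compound control wells.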
CHX counter – Cycloheximide Counterscreen for Small Molecule Inhibitors of Shiga Toxin; cell reporter, cycloheximide protein synthesis inhibition counterscreen; max response, %; hit rate 12% among 300,000; in the data active = max response mostly above about 13%, no sharp cut-off; inactive = mostly below about 14%; also: read at 38.3 µM for the half of the compounds with a filed dose
SARS PLP yeast – qHTS of Yeast-based Assay for SARS-CoV PLP; hit rate 0.19% among 330,000; Potency, µM (titrated, usually from 32.9 µM), usual class: activators; S. cerevisiae expressing SARS-CoV PLpro, growth rescue; AID 485353, 2010; calls by dose curve; also: nearly all actives have a fitted effect of over 55% in size
AMA1-RON2 inh – qHTS for Inhibitors of AMA1-RON; Towards Development of Antimalarial Drug Lead: Primary Screen. hit rate 0.2% among 360,000. AID 720542, 2013. AlphaScreen AMA1-biotinylated RON2 peptide binding. Potency, µM (titrated, usually from 58.2 µM), usual class: inhibitors; also: nearly all actives have a fitted effect of over 45% in size
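AMA1 (3D7) with his tag at 25 nM final met compounds first, then biotinylated RON2 peptide at 25 nM; detection used donor plus acceptor beads, 10 µg/mL apiece, read by AlphaScreen after 30 min at room temperature.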
Shiga toxin inh – A qHTS for Small Molecule Inhibitors of Shiga Toxin. Vero cells, Shiga toxin protein synthesis inhibition reporter. AID 2315, 2010. inhibition, % at 38.7 µM. hit rate 9.2% among 290,000; in the data active = inhibition mostly above about 28%, no sharp cut-off; inactive = mostly below about 43%
AmpC no deterg – qHTS Inhibitors of AmpC Beta-Lactamase (assay without detergent); P00811; AmpC nitrocefin hydrolysis, absorbance 480 nm, 0.0001% Triton; Potency, µM (top dose mostly 57.1 µM), hits mostly inhibitors; hit rate 0.52% among 330,000; AID 485341, 2010; also: nearly all actives have a fitted effect of over 20% in size
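AmpC (5.3 nM in the dispensed reagent) in 20 mM phosphate pH 7.0 with 0.01% (detergent screen) or 0.0001% Triton X-100 was preincubated with compounds for 15 min at room temperature. Nitrocefin was then added from an 800 uM solution, and hydrolysis was followed at 480 nm.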
Of the large screens only hits and unclear results are named; the others gave an inactive call. Unless noted, calls follow the shape of the dose curve; as a rule, active = well fitted curve in the direction sought with a large enough effect; inconclusive = small, poorly fitted or top-dose-only effect, or another doubt; inactive = no such curve, though single readings can be large; an effect the other way counts as inactive or inconclusive.

CN(N=Nc1cccc([N+](=O)[O-])c1)c1cccc([N+](=O)[O-])c1	CHX counter 33, Shiga toxin inh 109
CC(Oc1ccc2ccc(=O)oc2c1)C(=O)NCCN1CCOCC1 (stereo not given)	none
CCCOc1ccc(N2C(=O)CC(N(CCc3ccc(OC)c(OC)c3)C(=S)Nc3ccccc3)C2=O)cc1 (stereo not given)	none
CN1CCN(c2ccc(C(CC(N)=O)NC(=O)c3ccccc3)cc2[N+](=O)[O-])CC1 (stereo not given)	AmpC inh detg inconclusive
COc1cnn(-c2ccc(Br)cc2)c(=O)c1SCc1ccccc1	CHX counter 49, Shiga toxin inh 130
CC(=O)Nc1cccc(C(=O)N/N=C/c2cccc(C)n2)c1	none
CSc1nc(-c2ccc(Cl)cc2)nn1S(=O)(=O)c1ccc(Cl)cc1	none
Cn1c(Cc2nc3ccccc3n2C)nc2ccccc21	none (no result: CHX counter, Shiga toxin inh)
Cc1cc(Cl)cc2sc(NC(=O)C3CC3)nc12	CHX counter 11
Cc1ccc(C(=O)NCC(=O)OCC(=O)Nc2cc(C)c(C)cc2[N+](=O)[O-])cc1	none
Cc1cccc(OCC(=O)Nc2ccc(C(=O)Nc3ccccc3C(=O)O)cc2)c1	none (no result: AmpC inh detg, CHX counter, SARS PLP yeast, Shiga toxin inh, AmpC no deterg)
O=C(Nc1ccc(N2CCOCC2)nc1)c1cccs1	AmpC inh detg inconclusive, CHX counter 38, Shiga toxin inh 57
Cc1ccccc1CNC(=O)Cc1cccs1	AmpC inh detg inconclusive, CHX counter 44, Shiga toxin inh 50
O=C(Nc1ccc(-c2nc3ccccc3o2)cc1)c1ccc(N2C(=O)C3C4C=CC(C4)C3C2=O)cc1 (stereo not given)	CHX counter 22, Shiga toxin inh 42
COc1ccc([C@H]2CC(=O)C[C@@H](CCn3cc(-c4ccccc4)nn3)O2)cc1	none (no result: AmpC inh detg, CHX counter, SARS PLP yeast, Shiga toxin inh, AmpC no deterg)
Cc1ccc(NC(=O)C2CCC(=O)N2)cc1C (stereo not given)	none
Cc1cc(C)nc(Nc2n[nH]c(-c3cccc4ccccc34)n2)n1	CHX counter 19
COc1ccc(Cc2nc3c4c(ncn3n2)Oc2ccc3ccccc3c2C4c2ccc(OC)c(OC)c2)cc1 (stereo not given)	none
Cc1ccc(NC(=O)COc2ccc(Br)cc2C)cc1	CHX counter 70, Shiga toxin inh 91
COc1cc(C=O)ccc1OCCSc1ccc(C)cc1	AmpC inh detg inconclusive, CHX counter 39.1, Shiga toxin inh 46.1
CC(=O)Nc1ccc(N=Cc2c(O)c(C(=O)Nc3ccccc3)cc3ccccc23)cc1	Shiga toxin inh 104
Cc1ccc(-c2noc(CN3CCCCC3)n2)cc1	CHX counter 49, Shiga toxin inh 91
O=C(CCc1nnc(-c2ccc3c(c2)OCO3)o1)N1CCC(c2ccc(F)cc2)C1 (stereo not given)	CHX counter 31, Shiga toxin inh 108
CC(C)(C)C1CCC2(CC1)Nc1cccc3cccc(c13)N2	AmpC inh detg inconclusive, AmpC no deterg 12.6µM
CN(C)c1nccc(N(Cc2ccccc2)Cc2ccccc2)c1C#N	CHX counter 36, Shiga toxin inh 94
OCCNc1nc(Cl)nc(NCc2ccco2)n1	none
Cc1nn(C)cc1S(=O)(=O)Nc1ccc2c(c1)OCCO2	CHX counter 72, Shiga toxin inh 69
COc1ccc(/C=N/Nc2nc(NCc3ccco3)nc(Nc3ccc(OC)cc3)n2)cc1	none
CCOC(=O)CSCC(=O)N1CCC(Cc2ccccc2)CC1	none
Cc1nc2sc(C(=O)OC(C)C)c(N)c2c(C)c1C	CHX counter 19, Shiga toxin inh 41
CC(=O)c1cnc2nc(SCc3ccccc3)nn2c1C	CHX counter 35, Shiga toxin inh 47
CC1CN(c2ccc(NC(=O)c3ccco3)cc2C(=O)O)CC(C)O1 (stereo not given)	none
CCc1ccccc1Nc1nn2c(=O)c3ccc(C(=O)NCCC4=CCCCC4)cc3nc2s1	none (no result: CHX counter, SARS PLP yeast, AMA1-RON2 inh, Shiga toxin inh, AmpC no deterg)
C[C@@H]1CN([C@@H](C)CO)C(=O)CCCn2nncc2CO[C@@H]1CN(C)C(=O)Nc1ccc(C(C)(C)C)cc1	none (no result: AmpC inh detg, CHX counter, SARS PLP yeast, Shiga toxin inh, AmpC no deterg)
CC(C)CN(C(=O)c1ccco1)c1nc2ccccc2s1	CHX counter active
Cc1ccc(CN2C(=O)C(O)(CC(=O)c3ccc(C)cc3)c3ccccc32)cc1 (stereo not given)	none (no result: CHX counter, SARS PLP yeast, AMA1-RON2 inh, Shiga toxin inh, AmpC no deterg)
O=[N+]([O-])c1ccccc1NC(=S)N/N=C/c1ccc(O)c(O)c1	CHX counter 22, Shiga toxin inh 74, AmpC no deterg 4.5µM
